Most compounds without a hit are left out; they make up all but 10% or so of the library.
HEK293 tox: cytotoxic compounds in HEK 293 cells; HEK 293 viability, ATP luminescence (CellTiter-Glo), 48-72 h; Potency, µM (titrated, usually from 115 µM), without a hit: at the highest dose activity change, negative = cytotoxicity, most hits filed as inhibitors; hit rate 6.6% among 94,000; AID 1345083; also: % is scaled to controls: 0 for no effect and ±100 for the full control effect; nearly all actives have a fitted effect of over 60% in size
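Cytotoxicity was scored by loss of ATP-coupled luminescence (CellTiter-Glo) in HEK 293 cells. Compound treatment ran 48 or 72 hr at 37 degree Celsius, 5% CO2, 95% humidity.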
Luciferase inh: Photinus pyralis luciferase inhibition. purified P. pyralis luciferase, luminescence, biochemical. Potency, µM (titrated, usually from 115 µM), most hits filed as inhibitors. hit rate 2.5% among 76,000. AID 1347043; also: % is scaled to controls: 0 for no effect and ±100 for the full control effect; nearly all actives have a fitted effect of over 65% in size
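Biochemical qHTS: compound (6-point titration) added to 10uM D-luciferin plus 10uM ATP in Tris acetate pH 7.5 buffer with Mg, Tween-20 and BSA, then purified enzyme at 10nM; light output imaged.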
3T3 cytotox: NIH 3T3 cell cytotoxicity | NIH 3T3 viability, CellTiter-Glo ATP luminescence, 48-72 h | Potency, µM (top dose mostly 96.7 µM), inactives show top-dose activity change, negative = cytotoxicity, actives largely listed as inhibitors | hit rate 4.3% among 94,000 | AID 1345082; also: % is scaled to controls: 0 for no effect and ±100 for the full control effect; nearly all actives have a fitted effect of over 55% in size
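ATP-dependent luminescence (CellTiter-Glo) served as the viability signal for NIH 3T3 cells treated with compound for 48 or 72 hr at 37 °C.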
hNpr1 antagonist: blocks ANP-stimulated signaling of human Npr1 receptor; HEK293 hNpr1 GloSensor cGMP, ANP-stimulated luminescence; Potency, µM (highest dose often 46.3 µM), for the others: at the top dose activity change, negative = inhibition, usual class: inhibitors; hit rate 1.6% among 76,000; calls by dose curve; also: % is scaled to controls: 0 for no effect and ±100 for the full control effect; nearly all actives have a fitted effect of over 60% in size
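Compound pre-incubated 30 min at room temperature on GloSensor-loaded HEK293 cells stably carrying hNpr1 and the pGS-40F cGMP biosensor. Stimulation uses hNppA at 0.1 nM final; luminescence is taken at baseline and 20 min post-agonist.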
GPT2 inh: inhibitors of human GPT2 alanine aminotransferase; Recombinant GPT2, coupled pyruvate oxidase/HRP Amplex Red fluorescence; Potency, µM (highest dose often 57.7 µM), inactives show at the highest dose activity change, negative = inhibition, actives largely listed as inhibitors; hit rate 0.25% among 100,000; AID 1671188; also: % is scaled to controls: 0 for no effect and ±100 for the full control effect; nearly all actives have a fitted effect of over 60% in size
Target sequence (Q8TD30 whole entry, looked up): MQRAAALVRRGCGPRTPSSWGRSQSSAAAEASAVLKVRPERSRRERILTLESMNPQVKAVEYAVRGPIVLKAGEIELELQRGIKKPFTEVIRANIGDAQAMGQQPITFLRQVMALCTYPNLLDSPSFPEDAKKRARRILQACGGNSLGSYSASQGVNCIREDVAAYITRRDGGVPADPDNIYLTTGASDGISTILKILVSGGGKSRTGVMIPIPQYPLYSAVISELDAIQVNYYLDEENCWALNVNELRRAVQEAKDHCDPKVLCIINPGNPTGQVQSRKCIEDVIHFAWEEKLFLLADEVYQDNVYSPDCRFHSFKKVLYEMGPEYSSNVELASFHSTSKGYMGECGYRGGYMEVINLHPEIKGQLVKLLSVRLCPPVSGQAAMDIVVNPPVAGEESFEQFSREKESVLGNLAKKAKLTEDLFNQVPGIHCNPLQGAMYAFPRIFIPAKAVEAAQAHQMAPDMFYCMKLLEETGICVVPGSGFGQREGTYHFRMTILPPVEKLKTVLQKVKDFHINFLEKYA
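Recombinant GPT2 (10ng/uL) with 250uM a-KG and 2mM L-alanine, 30 min at room temperature, in HEPES pH 7.5 buffer. Pyruvate detected by pyruvate oxidase/HRP/Amplex Red fluorescence after 30 min in the dark; AOA (50uM) as positive control.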
Npr1 antag conf: hNpr1 antagonism, confirmation assay; hit rate 76% among 1,400; AID 1347044; shares compounds with hNpr1 antagonist; HEK293 hNpr1 cGMP GloSensor luminescence, ANP-stimulated; Potency, µM (doses to about 57.6 µM), inactives show top-dose activity change, negative = inhibition, most hits filed as inhibitors; calls by dose curve; also: nearly all actives have a fitted effect of over 70% in size
NPR2 antag: selectivity test of Npr1 antagonists against human Npr2; shares compounds with hNpr1 antagonist; HEK293 hNpr2 GloSensor cGMP luminescence, CNP-stimulated; Potency, µM (doses to about 57.6 µM), without a hit: at the highest dose activity change, negative = inhibition, actives largely listed as inhibitors; hit rate 67% among 1,400; AID 1347046; calls by dose curve; also: nearly all actives have a fitted effect of over 70% in size
FLuc inh counter: inhibits firefly luciferase, false Npr1 antagonist flag | shares compounds with hNpr1 antagonist | purified FLuc enzyme, luminescence, Km substrate | Potency, µM (doses to about 57.6 µM), without a hit: at the top dose activity change, negative = inhibition, usual class: inhibitors | hit rate 0.7% among 1,400 | AID 1347047; also: 0% is about no effect
GloSensor cGMP: counter-screen for Npr1 antagonists: GloSensor control cell line; HEK293 GloSensor cGMP, SNP-stimulated, luminescence; hit rate 69% among 1,400; shares compounds with hNpr1 antagonist; AID 1347051; Potency, µM (doses to about 57.6 µM), for the others: at the highest dose activity change, negative = inhibition, usual class: inhibitors; calls by dose curve; also: % is scaled to controls: 0 for no effect and ±100 for the full control effect; nearly all actives have a fitted effect of over 70% in size
Active calls of the source: *; i = inactive; ? = inconclusive; . = not tested or not shown; [ ] = remark or other dose. Unless noted, calls follow the shape of the dose curve; as a rule, active = well fitted curve in the direction sought with a large enough effect; inconclusive = small, poorly fitted or top-dose-only effect, or another doubt; inactive = no such curve, though single readings can be large; an effect the other way counts as inactive or inconclusive. Potency is read from the fitted curve at half-maximal effect.

SMILES	HEK293 tox	Luciferase inh	3T3 cytotox	hNpr1 antagonist	GPT2 inh	Npr1 antag conf	NPR2 antag	FLuc inh counter	GloSensor cGMP
CC1(C(=O)NC2CCOCC2)COCc2cnc(Nc3ccccc3)nc21 (stereo not given)	-22%[172 µM]	i	?	0%[70.6 µM]	i	.	.	.	.
O=C(Nc1ccccc1F)N1CC(Oc2ccc(-c3nc(-c4ccccc4)no3)cc2)C1	-11%	?	-1%	-18%	i	.	.	.	.
COc1ccc(CCCN2C(=O)O[C@@H]3CN(c4cc(OC)ncn4)C[C@@H]32)cc1	?	i	?	13µM*	-10%	24µM*	22µM*	-1%	22µM*
COc1cccc(C(CC(=O)NCc2ccc3c(c2)OCO3)c2c[nH]c3ccccc23)c1OC (stereo not given)	?	i	?	0%	i	.	.	.	.
CC1(C(=O)Nc2ccncc2)CCCc2cnc(Nc3ccccc3)nc21 (stereo not given)	?	i	?	-17%[70.6 µM]	-7%[88.5 µM]	.	.	.	.
CNc1nccc(N2CCC(CC(=O)N3CCN(c4ccccc4C)CC3)CC2)n1	28µM*	i	45µM*	?	-3%	?	?	7%	?
Cc1nn(-c2ccccc2)c2c1C(C)N(C1CCN([S+](=O)([O-])c3cccs3)CC1)C2=O (stereo not given)	?	.	-20%	.	.	.	.	.	.
Cc1nc(CC(=O)NC2CCCc3c2cnn3-c2ccc(C(C)(C)C)cc2)cs1 (stereo not given)	?	?	?	?	0%	.	.	.	.
O=C(NCCCc1ccccc1)C1CCc2nnc(C3CCN([S+](=O)([O-])c4ccccc4Cl)CC3)n21 (stereo not given)	-18%	.	?	.	5%	.	.	.	.
Nc1nc(C2CC(O)C2)cc(N2CCC(Cc3ccc(F)cc3)CC2)n1 (stereo not given)	?	i	16µM*	11µM*	-1%	19µM*	19µM*	1%	12µM*
O=C1COc2ccc(OCc3ccc(F)cc3)nc2CN1CCOc1ccccc1	?	i	?	32µM*	-14%[88.5 µM]	35µM*	35µM*	-3%[86.2 µM]	28µM*
O=C(c1ccncc1)N1C2CCC1CN(c1ccc(C(F)(F)F)cc1)C2	?	.	?	.	i	24µM*	22µM*	1%	22µM*
COc1ccc(-n2nc(C)c([C@H]3C=C[C@@H](OC(=O)N[C@H](C)c4ccccc4)C3)c2C)cc1	14µM*	i	?	11µM*	-5%[88.5 µM]	9.9µM*	13µM*	-15%[86.2 µM]	8.9µM*
Cc1ccc(C(=O)NC2CC(=O)N(CCCc3ccccc3)C2)s1 (stereo not given)	-20%	i	-27%	2%	i	.	.	.	.
O=C(Nc1ccc(Oc2ccccc2)cc1)O[C@@H]1CO[C@H]2[C@@H]1OC[C@@H]2n1nnnc1SC1CCCC1	25µM*	i	?	10µM*	i	17µM*	17µM*	1%	14µM*
Cc1nn2c(c1-c1ccccc1OCc1ccccc1)N(CC1CC1)CCC2	?	i	?	7.1µM*	-12%[88.5 µM]	6.3µM*	31µM*	-4%[86.2 µM]	5.6µM*
Cc1c(F)cccc1NC(=O)C1CN(S(=O)(=O)C2CC2)CC12CCCCC2 (stereo not given)	?	i	?	-1%	0%	.	.	.	.
O=C(c1cc(F)ccc1Cl)N1CCC(Cc2nc(-c3ccc(F)cc3)no2)CC1	?	i	?	7.1µM*	i	9.7µM*	11µM*	0%	8.6µM*
CCc1noc(CC2CCOC3(CCN(S(=O)(=O)c4ccc(C(C)C)cc4)CC3)C2)n1 (stereo not given)	?	i	?	10µM*	-10%	17µM*	19µM*	-2%	12µM*
COc1ccc(C(=O)N[C@H]2C[C@@H](c3nc(-c4cncnc4)no3)N(C)C2)cc1	-4%[172 µM]	?	-12%[138 µM]	3%[70.6 µM]	i	.	.	.	.
CCCN1C(=O)Cc2cc(C(=O)NC(C)c3ccc(OCC)cc3)ccc21 (stereo not given)	?	i	?	?	?	?	?	2%	?
O=C(c1csc(N2CCN(c3ccccc3)CC2)n1)N1CCN(c2ccccn2)CC1	-40%	i	3%	13µM*	?	27µM*	24µM*	0%	24µM*
CC1=NOC2(CCN(C(=O)c3ccc(C(F)(F)F)cc3)CC2)C1	?	i	?	5%[70.6 µM]	i	.	.	.	.
Cc1ccccc1CN1Cc2nc(NCc3cccc(F)c3)ccc2OCC1=O	?	i	79µM*	?	-30%[88.5 µM]	40µM*	35µM*	0%[86.2 µM]	40µM*
COC[C@@H]1CN(Cc2cccc(C#N)c2)C[C@H]1c1ccncc1	-46%	i	?	1%	4%	.	.	.	.
SMILES	HEK293 tox	Luciferase inh	3T3 cytotox	hNpr1 antagonist	GPT2 inh	Npr1 antag conf	NPR2 antag	FLuc inh counter	GloSensor cGMP
CN1C[C@@H](NC(=O)Nc2ccc(Cl)cc2)C[C@H]1c1nc(-c2ccc(F)cc2)no1	32µM*	i	?	32µM*	-4%[88.5 µM]	13µM*	20µM*	1%[86.2 µM]	13µM*
C=CCCC(=O)N1CCC(=O)N(CCC#N)C[C@H]2COc3cc(OC)ccc3[C@H]21	-5%	.	?	.	.	.	.	.	.
COc1ccc(-c2cccc(C(=O)N3CCC(NC(=O)C4CCCC4)CC3)c2)nn1	-14%	.	-19%	.	.	.	.	.	.
c1cncc(CNC[C@H]2Cn3c(-c4ccc5c(c4)OCCO5)cnc3CO2)c1	-24%[172 µM]	i	?	-1%[70.6 µM]	-3%[88.5 µM]	.	.	.	.
CCc1ccc(CNC(=O)C2CCN(c3cc(C(F)(F)F)ncn3)CC2)cc1	?	i	?	14µM*	i	22µM*	17µM*	4%	14µM*
Cc1nn2c(c1-c1ccccc1Oc1ccccc1)N(CC1CC1)CCC2	28µM*	i	32µM*	?	-3%[88.5 µM]	40µM*	35µM*	-11%[86.2 µM]	40µM*
Cc1cc(C)cc(-c2cccc(CN)c2)c1	56µM*	.	40µM*	.	i	35µM*	31µM*	5%[86.2 µM]	?
Cc1ccc(C)c(-c2cc3c(=O)n(CCNC(=O)c4cccc(F)c4)ccn3n2)c1	?	i	?	-9%	-4%	.	.	.	.
CN(C)S(=O)(=O)N1CC(c2nc(Cc3cccnc3)no2)C1	-7%	.	-21%	.	-28%	.	.	.	.

Screening data as filed in PubChem BioAssay.
